ELG1 repair inh: inhibitors of ELG1-dependent DNA repair in HEK293T cells; HEK293T ELG1-luciferase reporter, luminescence, 16 h; DNA damage induced by 5-fluorouridine; 330,000 compounds, 2.3% hits; Potency, µM (titrated, usually from 46.1 µM), hits mostly inhibitors; also: nearly all actives have a fitted effect of over 55% in size
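5-Fluorouridine DNA damage + compound/DMSO, 2,000 cells/well, 16 h, 37 °C/5% CO2. ONE-Glo, 30 min RT, luminescence. Readout = decrease in reporter signal.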
Rab9 promoter act: activators of Rab9 promoter | Huh7 Rab9 promoter-luciferase reporter, luminescence, 24 h | Potency, µM (doses to about 9.22 µM), most hits filed as activators | 320,000 compounds, 2.8% hits | AID 485297; also: nearly all actives have a fitted effect of over 60% in size
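Huh7 cells stably carrying a Rab9 promoter-luciferase reporter, 1500 cells per well in OP-MEM I with 10% FBS, treated with compound 24 hours at 37C. Luciferase activity read by luminescence after 10 minutes with Amplite reagent.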
ELG1 genotoxic: genotoxicity induction in ELG1-luciferase HEK293T cells. HEK293T ELG1-luciferase reporter, luminescence, 16 h. Potency, µM (titrated, usually from 46 µM), actives largely listed as activators. 330,000 compounds, 1.3% hits. AID 504466; also: nearly all actives have a fitted effect of over 60% in size
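Luminescence read-out: rising ELG1-luciferase signal, reflecting elevated ELG1 protein under genetic stress, flags genotoxic compounds. Cells were treated for 16 hr at 37 °C before ONE-Glo detection.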
NPC1 prom act: NPC1 promoter activation; AID 485313; 320,000 compounds, 2.4% hits; Huh7 NPC1 promoter luciferase reporter, 24 h; Potency, µM (doses to about 9.22 µM), usual class: activators; also: nearly all actives have a fitted effect of over 60% in size
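In 1536-well qHTS, Huh7 cells harboring an NPC1 promoter–luciferase construct received compound for 24 h; activation was quantified by luminescence following luciferase reagent addition.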
SMN2 splice up: increases expression of the SMN2 splice variant. HEK293 SMN2-luciferase splicing reporter, luminescence, 30-36 h. Potency, µM (series often up to 46.1 µM), most hits filed as activators. AID 1458. 210,000 compounds, 2.8% hits; also: nearly all actives have a fitted effect of over 55% in size
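qHTS luciferase splicing reporter: luminescence rises when SMN2 exon 7 is included in transfected HEK293 cells. Compound exposure lasted 30-36 h at 37C, with 4.5 mM final sodium butyrate as control, followed by a ONE-Glo read.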
FLuc counter: firefly luciferase modulation, counter-screen for miR-21 project; 360,000 compounds, 6.9% hits; AID 588342; Potency, µM (top dose mostly 57.5 µM), most hits filed as inhibitors; purified FLuc, Km substrates, luminescence inhibition; also: nearly all actives have a fitted effect of over 55% in size
Target sequence (P08659 whole entry, looked up): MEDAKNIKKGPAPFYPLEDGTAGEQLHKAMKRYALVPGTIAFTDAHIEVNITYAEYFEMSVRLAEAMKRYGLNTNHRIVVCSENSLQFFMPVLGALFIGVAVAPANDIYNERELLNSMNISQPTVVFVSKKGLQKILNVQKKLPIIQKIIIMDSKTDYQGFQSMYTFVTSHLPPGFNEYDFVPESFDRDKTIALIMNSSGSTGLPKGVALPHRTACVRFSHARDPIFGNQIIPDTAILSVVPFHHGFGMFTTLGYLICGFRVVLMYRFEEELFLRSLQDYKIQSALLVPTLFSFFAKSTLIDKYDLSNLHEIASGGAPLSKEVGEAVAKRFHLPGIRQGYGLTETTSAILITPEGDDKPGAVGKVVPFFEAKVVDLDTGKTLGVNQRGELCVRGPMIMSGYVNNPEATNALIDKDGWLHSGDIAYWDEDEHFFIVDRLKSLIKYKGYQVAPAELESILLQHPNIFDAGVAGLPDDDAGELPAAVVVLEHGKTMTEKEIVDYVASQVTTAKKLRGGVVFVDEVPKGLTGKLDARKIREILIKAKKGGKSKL
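Biochemical qHTS of compounds, final roughly 60 µM downward over six points, against 10 nM purified firefly luciferase using Km concentrations of substrates (10 uM D-luciferin, 10 uM ATP) in Tris acetate pH 7.5 buffer; luminescence output.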
Hits are given with their value; - = inactive; ? = inconclusive; . = no result shown. In the library only some 9.2% were active in any assay of this set; here they are far more common. Calls follow the shape of the dose curve; as a rule, active = well fitted curve in the direction sought with a large enough effect; inconclusive = small, poorly fitted or top-dose-only effect, or another doubt; inactive = no such curve, though single readings can be large; an effect the other way counts as inactive or inconclusive.

SMILES	ELG1 repair inh	Rab9 promoter act	ELG1 genotoxic	NPC1 prom act	SMN2 splice up	FLuc counter
Cc1ccc(C(=O)Nc2ccccc2C(=O)NC(Cc2c[nH]c3ccccc23)C(=O)O)cc1 (configuration not stated)	?	-	-	-	-	10.7µM
Cc1ccc(NC(=O)CSCC(=O)NC2=NCCS2)cc1	-	-	-	-	.	-
CCCn1c(C)nc2c(NCc3ccccc3)nc(C)nc21	.	.	.	.	-	.
CCC(=O)Nc1nonc1-c1nc2ccccc2n1CCC(C)C	23.1µM	-	-	-	-	-
CC(Sc1nnc(-c2ccccc2F)o1)C(=O)Nc1ccc(N2CCOCC2)cc1 (configuration not stated)	?	-	-	-	.	-
O=C(Nc1ccccc1)N1CCc2ccccc2C1	?	4µM	-	?	14µM	21µM
Cc1c(CC(=O)NCCCC(=O)O)c(=O)oc2cc3oc4c(c3cc12)CCCC4	-	-	-	-	.	21µM
CC12CCC(=O)N1C(C(=O)NNC(=O)c1cccc(Cl)c1)CS2 (configuration not stated)	-	-	-	-	.	-
O=C(Nc1nc2ccccc2s1)c1ccccc1	?	0.45µM	1µM	1µM	3.5µM	1.7µM
O=C(O)c1cc(N=Cc2c(O)c3ccccc3oc2=O)ccc1O	-	-	-	-	.	7.57µM
O=[N+]([O-])c1ccc(OCn2cncn2)cc1	-	-	-	-	.	-
Cc1ccc2c(CC(=O)Nc3sccc3C(N)=O)coc2c1	?	2.82µM	?	2µM	?	10.7µM
COc1ccc(/C=C2\Oc3cc(OCC(=O)N4CCC[C@H]4C(=O)O)ccc3C2=O)c(OC)c1OC	-	-	-	-	.	?
CC(C)(C)C(=O)/C=C(N)/C=C/c1ccccc1	?	-	?	?	-	12µM
COC(=O)c1c(C)oc2ccc(N(C(=O)c3ccncc3)S(=O)(=O)c3c(C)cc(C)cc3C)cc12	.	.	.	.	-	-
O=C(Cc1csc(N2CCOCC2)n1)N/N=C/c1ccc(Cl)cc1Cl	23µM	-	-	-	-	?
Fc1ccc(/C=N/NC(=S)Nc2cccnc2)cc1	-	-	23.1µM	-	-	?
CC[C@]12c3[nH]c4cc(-c5ccco5)ccc4c3CCN1C(=O)[C@@H](CC(=O)NCCc1ccccn1)C[C@@H]2C(=O)N1CCN(C(=O)c2ccco2)CC1	-	.	-	.	.	.
Cc1ccc2nc(Cl)c(/C=C/C(=O)c3ccco3)cc2c1	?	3.5µM	-	?	.	-
CN(C)S(=O)(=O)N1CCC(Oc2ccc(C(=O)NC3Cc4ccccc4C3)cc2)CC1	-	-	-	-	.	?
Cc1ccc(NC(=O)c2ccc(CSc3nnc(-c4ccncc4)n3C)cc2)cc1	-	-	-	-	-	1.9µM
CCSC1=N/C(=C\c2ccc3c(c2)OCO3)C(=O)S1	-	-	-	-	.	-
Cc1ccc(N=C(c2cccs2)N2CCOCC2)cc1	?	-	?	-	17.8µM	-
Cc1cc(-n2c(C)cc(C(=O)COc3cccnc3[N+](=O)[O-])c2C)no1	-	-	-	-	.	-
CC(C)COc1ccc(-c2nn(-c3ccccc3)cc2CO)cc1	-	-	-	-	.	?
SMILES	ELG1 repair inh	Rab9 promoter act	ELG1 genotoxic	NPC1 prom act	SMN2 splice up	FLuc counter
CN(C(=O)COC(=O)c1ccc(Cl)s1)C1(C#N)CCCCC1	-	-	-	-	.	19µM
O=C(Nc1ccc(N2CCN(C(=O)c3ccco3)CC2)c(Cl)c1)c1c(F)c(F)c(F)c(F)c1F	18µM	-	-	-	-	-
OCCNc1c2ccccc2nc2c(F)c(F)c(F)c(F)c12	?	-	-	-	-	-
CCOC(=O)N/N=C(\C)c1ccc(Br)cc1	?	-	?	-	-	16.9µM
NC(=O)c1ccc(NC(=O)c2ccc(CN3CCOCC3)cc2)cc1	?	-	-	-	-	-
Cc1ccc(/C(N)=N/OC(=O)Cc2cccc3ccccc23)cc1	-	-	-	-	-	-
COC(=O)c1sccc1NC(=O)CSc1nnnn1-c1ccccc1C	18.4µM	-	-	-	-	-
